Bioassay records deposited in PubChem BioAssay by National Center for Advancing Translational Sciences (NCATS).
Shown are actives, neighbours in structure and some others; about 19% of the full set was active somewhere.
VP16 counter: counter-screen for ROR gamma inhibitors: Gal4-VP16 reporter; Drosophila S2 Gal4-VP16 UAS-luciferase, luminescence, 20 h; Potency, µM (top dose mostly 53.6 µM), inactives show at the highest dose activity, negative = inhibition, actives largely listed as inhibitors; 310,000 tested, 3.5% active;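 also: Gal4-VP16 expression switched on by copper sulfate through the metallothionein promoter; nearly all actives have a fitted effect of over 50% in size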
TDP1 cell noCPT: qHTS for Inhibitors of human tyrosyl-DNA phosphodiesterase 1 (TDP1): qHTS in cells in absence of CPT; Potency, µM (doses to about 46.2 µM), for the others: at the top dose activity change, negative = growth inhibition, most hits filed as inhibitors; 420,000 tested, 15% active; AID 686978, 2013; DT40 Tdp1-/- hTDP1 cells, no CPT, ATP luminescence, 48 h; also: nearly all actives have a fitted effect of over 55% in size
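No-CPT arm: Tdp1-/-;hTDP1 DT40 cells (400/well) plus compounds, incubated ≥48 hr at 37 °C. Readout CellTiter-Glo luminescence.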
RORg inh: blocks mouse ROR gamma transcriptional activity | P51450 | Drosophila S2 Gal4-RORgamma UAS-luciferase reporter, 20 h | Potency, µM (top dose mostly 53.6 µM), for the others: top-dose activity change, negative = inhibition, usual class: inhibitors | 310,000 tested, 5.4% active | AID 2551; also: nearly all actives have a fitted effect of over 60% in size
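ROR gamma transcriptional activity was tracked as Gal4-UAS luciferase output in stably transfected Drosophila Schneider cells, with compound added 1 hr before 700 uM copper sulfate induction and a 20 hr ambient-temperature incubation.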
DT40 TDP1 CPT: growth inhibition of DT40 Tdp1-/-;hTDP1 cells with camptothecin (screen for TDP1 inhibitors); chicken DT40 Tdp1-/-;hTDP1 cells + 20 nM CPT, ATP luminescence, 48 h; Potency, µM (titrated, usually from 46.2 µM), without a hit: at the top dose activity change, negative = growth inhibition, hits mostly inhibitors; 420,000 tested, 12% active; AID 686979; also: nearly all actives have a fitted effect of over 55% in size
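Cell growth measured by CellTiter-Glo luminescence after a minimum 48 h, 37 C compound exposure with 20 nM CPT in Tdp1-knockout DT40 cells stably expressing hTDP1, seeded 400/well; qHTS titration format.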
TDP1 inh: TDP1 (human) enzyme inhibition; recombinant TDP1, AlphaScreen DNA substrate cleavage; Potency, µM (titrated, usually from 130 µM), without a hit: at the highest dose activity change, negative = inhibition, usual class: inhibitors; 350,000 tested, 0.28% active; also: nearly all actives have a fitted effect of over 40% in size
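Enzyme-compound mixtures sat 15 min at room temperature, followed by a 5 min reaction with 15 nM final substrate and 10 min with AlphaScreen beads. Recombinant human Tdp1 was used at 1 nM final.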
* marks the source's active call; other numbers are inactive results; ? = inconclusive; . = no result given. Calls follow the shape of the dose curve; as a rule, active = well fitted curve in the direction sought with a large enough effect; inconclusive = small, poorly fitted or top-dose-only effect, or another doubt; inactive = no such curve, though single readings can be large; an effect the other way counts as inactive or inconclusive. % is scaled to controls: 0 for no effect and ±100 for the full control effect; potency is read from the fitted curve at half-maximal effect.

SMILES | VP16 counter | TDP1 cell noCPT | RORg inh | DT40 TDP1 CPT | TDP1 inh
CN(C)S(=O)(=O)N1CCN(c2cccc(Cl)c2)CC1 | 1% | -23% | 21% | 0% | 11%
CCc1ccc2[nH]c3nc(SCCN4CCOCC4)nnc3c2c1 | 4% | 23µM* | ? | ? | .
Cn1c(CCNC(=O)c2ccco2)nc2cc(NS(=O)(=O)c3ccc(Cl)cc3)ccc21 | -8% | ? | ? | ? | 5%
COc1cccc(C2c3c(C)nn(-c4ccc([N+](=O)[O-])cc4)c3N=C3C(=O)Nc4ccccc4N32)c1 (configuration not stated) | -3% | 5.8µM* | -9% | 13µM* | 3%
COC(=O)[C@@H]1C[C@@]1(C)[C@@H](NC(=O)OCc1ccccc1)c1ccccc1 | 5% | . | ? | . | 2%
CN(C)C(CNC(=O)c1cccc(S(=O)(=O)N(C)C)c1)c1ccccc1 (configuration not stated) | 16% | -7% | -43% | -21% | 5%
NC(N)=N/N=C/c1ccc(Cl)c(Cl)c1 | -8% | 16µM* | 2% | 13µM* | .
CCN(CC)CCNC(=O)C1CCN(c2nn3cc(-c4ccc(F)cc4)nc3s2)CC1 | . | 3.3µM* | . | 5.2µM* | 1%
O=C(COc1ccc(Cl)cc1Br)NC(=O)NC1CCCC1 | . | -7% | . | -5% | -16%
CCOC(=O)C1(CCc2ccccc2)CCN(C2Cc3ccccc3C2)CC1 | -82% | ? | ? | ? | 0%
CC(OC(=O)c1ccco1)C(=O)Nc1ccc(C(F)(F)F)cc1 (configuration not stated) | . | 26µM* | . | 10µM* | 0%
CCOc1ccccc1N | 5% | 1% | -6% | 5% | 5%
C=CCCCCCCCCC(=O)N1CCN(c2cc3c(cc2F)c(=O)c(C(=O)O)cn3CC)CC1 | 5% | ? | 0% | 21µM* | .
COc1ccc(S(=O)(=O)N2CCOCC2)cc1NC(=O)CCc1cc(OC)c(OC)c(OC)c1 | . | 13% | . | 1% | 1%
CCOC(=O)N1CCN(C(=O)C[C@@H]2C[C@@]3(C(=O)OCC)CCCC=C3N(CCC3=CCCCC3)C2=O)CC1 | . | 16µM* | . | ? | .
C=CCOc1ccc(C(=O)Nc2ccc3c(c2)n(C)c(=O)n3C)cc1 | 8% | ? | ? | -23% | .
CCc1cccc2c(C(=S)N3CCCC3)c[nH]c12 | -10% | -9% | 23% | -23% | 2%
C[C@@H](C(=O)NCc1ccc(S(C)(=O)=O)cc1)[C@@H]1C[C@@]1(C)[C@@H](NC(=O)OCc1ccccc1)c1ccccc1 | -3% | 15µM* | 32% | 21µM* | 0%
Cn1c2ccccc2c(=O)c2ccc(C#Cc3ccc(N)cc3)cc21 | 15% | 16µM* | 22% | ? | .
FC(F)(F)c1cc(CCN2C(=S)NC[C@@H]2Cc2ccccc2)cc(C(F)(F)F)c1 | 2.8µM* | ? | 3.5µM* | ? | 6%
COC(=O)c1c(Cl)c2n3ccccc3c(C)c(-c3ccccc3)c-2c1C(=O)OC | -11% | 23µM* | -4% | ? | -3%
Cc1cc(C)cc(-n2c(C)cc(/C=N/NC(=O)c3cccc([N+](=O)[O-])c3C)c2C)c1 | 4.5µM* | 26µM* | 2.8µM* | ? | 10%
CCOc1ccc(N2C(=O)c3[nH]nc(-c4ccc(OC)cc4)c3C2c2cccs2)cc1 (configuration not stated) | . | 26µM* | . | 23µM* | 10%
CC(C)Cn1c(-c2ccco2)nc2c(c(=O)c3ccccc3n2C)c1=O | -19% | . | 7% | . | -1%
COc1cccc(C(=O)NC(=S)N2CCN(c3ccc(C(F)(F)F)cc3[N+](=O)[O-])CC2)c1 | 0.63µM* | ? | 0.56µM* | ? | 8%
CCOC(=O)/C(C#N)=C/C1=C(N2CCOCC2)C(C)(C)OCC1 | 2% | -23% | 3% | 27% | .
CCOC(=O)c1ccccc1NC(=O)COC(=O)CSCC(=O)Nc1cc(C)on1 | . | -13% | . | -11% | -15%
